IDE act = IDE (human) activation, cell-based | HEK cells, FAbeta-B cleavage, fluorescence polarization; 0% vehicle, 100% cell-free pure enzyme wells | activation, % at 5.96 µM | actives 0.073% (n = 340,000);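 active = activation above the mean of all tested compounds plus 3 SD, set per screening campaign, cut at about 17% in these data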
CHT allo act = allosterically activates the human high affinity choline transporter; Q9GZV3; actives 0.49% (n = 310,000); CHT-expressing cells, membrane potential dye, choline EC20; hits give high values; LV-AA mutant CHT in HEK293 cells; B-score at 10 µM;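 active = initial fluorescence not abnormally high and integrated response B-score, plate-corrected, over 3 SD above library mean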
Target sequence (Q9GZV3 whole entry, looked up): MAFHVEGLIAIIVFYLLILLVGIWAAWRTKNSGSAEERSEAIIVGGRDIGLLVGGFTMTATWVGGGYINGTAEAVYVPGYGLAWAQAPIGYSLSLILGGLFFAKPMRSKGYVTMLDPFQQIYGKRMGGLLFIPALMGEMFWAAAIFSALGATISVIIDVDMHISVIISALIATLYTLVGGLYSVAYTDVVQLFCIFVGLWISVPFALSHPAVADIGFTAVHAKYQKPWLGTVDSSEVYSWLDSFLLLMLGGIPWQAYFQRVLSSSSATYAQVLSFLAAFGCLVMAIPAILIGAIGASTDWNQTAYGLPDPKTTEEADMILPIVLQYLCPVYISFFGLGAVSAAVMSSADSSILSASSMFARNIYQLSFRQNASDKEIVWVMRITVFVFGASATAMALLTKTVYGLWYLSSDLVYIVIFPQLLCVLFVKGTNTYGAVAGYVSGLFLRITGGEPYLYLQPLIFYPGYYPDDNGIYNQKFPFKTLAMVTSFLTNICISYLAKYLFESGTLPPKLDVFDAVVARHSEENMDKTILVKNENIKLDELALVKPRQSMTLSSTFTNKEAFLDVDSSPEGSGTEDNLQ
IDE cell inh = inhibitors of human insulin-degrading enzyme in cells; P14735; HEK cells, FAbetaB cleavage, fluorescence polarization; inhibition, % at 5.59 µM; actives 0.41% (n = 320,000); AID 434962;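 active = percent inhibition above the average of all tested compounds plus 3 SD, set per screening campaign, cut at about 16% in these data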;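 note: IDE supplied by intact live HEK cells; FP after avidin binding of uncleaved biotin substrate so inhibition keeps polarization high; 0% = DMSO wells and 100% = 60 µM reference IDE inhibitor Ii1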
CHT block = human CHT choline transport inhibition; AID 488975; Q9GZV3; B-score at 10 µM; actives 0.86% (n = 310,000); CHT-expressing cells, membrane potential dye, choline response; hits give low values;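 active = B-score over 3 SD under the library average, and starting fluorescence ratio not unusually high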;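 note: choline stimulus applied at its EC90 after an EC20 pre-addition; B-score computed on integrated fluorescence ratio after choline addition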
ANO1 activ = activates or potentiates the mouse TMEM16A chloride channel; Q8BHY3; B-score at 10 µM; HEK293 TMEM16A/YFP-H148Q/I152L, iodide quench fluorescence; hits give low values; actives 0.3% (n = 340,000);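 active = fluorescence-ratio B-score plate-corrected deviation score at least 3 library SD below zero, with starting fluorescence score within 5 deviations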;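 note: channel opened by trigger with iodide after compound preincubation; score built on the fluorescence ratio of max minus min over baseline; more negative score means more quench and so TMEM16A activation or potentiation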
TMEM16A inh = blocks the mouse calcium-activated chloride channel TMEM16A | Q8BHY3 | HEK293 TMEM16A/YFP iodide influx fluorescence, ionomycin | normalized B-score (activity score, 25-100; higher = stronger inhibition) at 10 µM | actives 1.2% (n = 310,000);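 active = ratio plate-corrected score three or more library SD toward inhibition, starting fluorescence score within five deviations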;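 note: score derived from kinetic fluorescence span divided by baseline fluorescence per well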
CHT block conf = confirmation of human choline transporter CHT inhibitors | shares compounds with CHT block | CHT-expressing cells, choline membrane potential dye; LV-to-AA substituted CHT, HEK293 cells | AID 493221 | CHT activity remaining % of control (hits give low values), % at 10 µM | actives 70% (n = 2,400);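 active = choline transporter activity left, mean of duplicates at 10 µM, below buffer-only control mean minus 3 SD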;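 note: depolarization triggered by choline at its EC90 following an EC20 pre-addition; 0% = hemicholinium-3 full block and 100% = buffer-only control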
HEK293 CHT ctr = CHT inhibitor counter-screen hit in parental HEK293 cells | AID 493222 | shares compounds with CHT block | actives 4% (n = 2,400) | membrane potential ratio readout (active if shifted either direction beyond buffer ±3SD; no single direction) at 10 µM | membrane potential dye, choline response; active = decrease or increase beyond buffer ±3SD;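 note: parental cells lack the transporter so any hit is non-specific; ratio is peak minus trough fluorescence over baseline after EC90 choline challenge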
An asterisk follows results filed as active. Shown are actives, neighbours in structure and some others; about 2.7% of the full set was active somewhere.

For O=C(NCCCn1ccnc1)c1cn(-c2ccccc2)nc1-c1ccc(F)cc1 the results were IDE act 7, CHT allo act inactive, IDE cell inh -1, CHT block -6.9*, ANO1 activ inactive, TMEM16A inh inactive, CHT block conf 36%* and HEK293 CHT ctr inactive.
`CCc1cccc(C)c1NC(=O)CCNC(=O)c1cccc(C)c1` gave IDE act 4, CHT allo act inactive, IDE cell inh 7, CHT block inactive, ANO1 activ inactive and TMEM16A inh inactive.
Screening CN1Cc2sc(N)c(C#N)c2CC1(C)C returned IDE act -4, CHT allo act inactive, IDE cell inh 6, CHT block -9*, ANO1 activ inactive, TMEM16A inh inactive, CHT block conf 33%* and HEK293 CHT ctr inactive.
CCOC(=O)c1c(N)ssc1=S was read as IDE act -3, CHT allo act inactive, IDE cell inh 3, CHT block -11*, ANO1 activ inactive, TMEM16A inh inactive, CHT block conf 17%* and HEK293 CHT ctr inactive.
Screening COc1ccc(C2(O)CCN(C(=O)NC3CCCCC3)CC2)cc1 returned IDE act -1, CHT allo act inactive, IDE cell inh 3, CHT block -7.8*, ANO1 activ inactive, TMEM16A inh inactive, CHT block conf 36%* and HEK293 CHT ctr inactive.
`COc1ccccc1OCC(=O)NCCS(=O)(=O)N1CCN(c2ccccc2)CC1` gave IDE act 4, CHT allo act inactive, IDE cell inh 2, CHT block -6.9*, ANO1 activ inactive, TMEM16A inh inactive, CHT block conf 58%* and HEK293 CHT ctr inactive.
For COc1ccc(-c2nn(-c3ccccc3)cc2CNC[C@H]2O[C@@H](n3cnc(C(N)=O)n3)[C@H](O)[C@@H]2O)cc1 the results were IDE act 5 and ANO1 activ inactive.
For CN1CCN(C(=S)c2ccc(-c3cc(Cl)ccc3Cl)o2)CC1 the results were IDE act 6, CHT allo act inactive, IDE cell inh -3, CHT block -9.7*, ANO1 activ inactive, TMEM16A inh inactive, CHT block conf inactive and HEK293 CHT ctr inactive.
`Cc1ccc(C(=O)NCC(=O)N2CCCC(C(F)(F)F)C2)s1` (centres undefined) gave IDE act 4, CHT allo act inactive, IDE cell inh 7, CHT block inactive, ANO1 activ inactive and TMEM16A inh inactive.
CCOC(=O)Nc1sc(C)nc1-c1ccccc1 was read as IDE act -2, CHT allo act inactive, IDE cell inh -3, CHT block inactive, ANO1 activ inactive and TMEM16A inh inactive.
C=CCn1c(SCc2ccccc2C#N)nnc1-c1ccccc1O was read as IDE act 3, CHT allo act inactive, IDE cell inh 5, CHT block -6.3*, ANO1 activ inactive, TMEM16A inh inactive, CHT block conf inactive and HEK293 CHT ctr inactive.
CN1C(=O)/C(=C/c2ccc(OCc3ccc(F)cc3)cc2)NC1=S was read as IDE act 1, CHT allo act inactive, IDE cell inh 8, CHT block inactive, ANO1 activ inactive and TMEM16A inh inactive.
CCOC(=O)c1[nH]c2ccc(OC)cc2c1NC(=O)CN1CCC2(CC1)OCCO2 was read as IDE act 9, CHT allo act inactive, IDE cell inh -2, CHT block inactive, ANO1 activ inactive and TMEM16A inh inactive.
`Nc1ccccc1-c1nnc(SCC(=O)Nc2ccccc2OC(F)F)[nH]c1=O` gave IDE act -2, IDE cell inh -1 and ANO1 activ inactive.
`O=C(Nc1ccccc1N1CCN(C(=O)c2ccccc2)CC1)c1ccc(Cl)cc1` gave IDE act 5, CHT allo act inactive, IDE cell inh 3, CHT block inactive, ANO1 activ inactive and TMEM16A inh inactive.
For Cc1cccc(-c2nc(CN3CCCC(C(=O)NC4CCCCC4)C3)c(C)o2)c1 (centres undefined) the results were IDE act 6, CHT allo act inactive, IDE cell inh 2, CHT block -5.7*, ANO1 activ inactive, TMEM16A inh 25*, CHT block conf inactive and HEK293 CHT ctr inactive.
Screening CCSc1nnc2c(Cl)cc(Cl)cn12 returned IDE act -3, CHT allo act inactive, IDE cell inh 1, CHT block inactive, ANO1 activ inactive and TMEM16A inh inactive.
For CCn1cc(C(=O)NCCCN2CCCC(C)C2)c(=O)c2cc(S(=O)(=O)N(C)C3CCCCC3)ccc21 (centres undefined) the results were IDE act 4, CHT allo act inactive, IDE cell inh -3, CHT block -7.5*, ANO1 activ inactive, TMEM16A inh inactive, CHT block conf 25%* and HEK293 CHT ctr 2.7*.
CC1=C(C(=O)NC(C)C)C2(CCC(C)CC2)OC1=O (centres undefined) was read as IDE act 0, CHT allo act inactive, IDE cell inh 2, CHT block -6.2*, ANO1 activ inactive, TMEM16A inh 25*, CHT block conf 66%* and HEK293 CHT ctr inactive.
Screening Cc1ccccc1Nc1nnc(-c2ccc(C(=O)NCCO)cc2)c2ccccc12 returned IDE act 3, CHT allo act inactive, IDE cell inh 4, CHT block inactive, ANO1 activ inactive and TMEM16A inh inactive.
Screening CCCn1c(C)cc(=O)c2cc(NC(=O)c3ccccn3)ccc21 returned IDE act -2, CHT allo act inactive, IDE cell inh -3, CHT block -5.1*, ANO1 activ inactive, TMEM16A inh inactive, CHT block conf 53%* and HEK293 CHT ctr 2.8*.
`CC1=C(C(=O)Nc2ccccc2)C(c2ccncc2)C(C#N)=C(SCC(=O)Nc2ccccc2)N1` (centres undefined) gave IDE act -5, CHT allo act inactive, IDE cell inh -3, CHT block inactive, ANO1 activ inactive and TMEM16A inh inactive.
For CCN1CCN(c2cc(C)c3cc(NC(=S)NCCCN4CCc5ccccc5C4)ccc3n2)CC1 the results were IDE act 4, CHT allo act inactive, IDE cell inh 0, CHT block -5.4*, ANO1 activ inactive, TMEM16A inh inactive, CHT block conf 31%* and HEK293 CHT ctr 2.8*.
